Bioassay records deposited in PubChem by The Scripps Research Institute Molecular Screening Center.
This is a sample that favours compounds with a hit; in the whole collection about 0.84% have one here.
PPARg SRC-2 ag – agonists of SRC-2 recruitment by human PPARgamma. P37231. PPARgamma LBD-SRC-2 recruitment, biochemical. activation, % at 8 µM. 200,000 tested, 0.34% active; in the data active = activation above about 22%;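 note: 0% = vehicle and 100% = reference agonist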
Target sequence (P37231 whole entry, looked up, the tested form may be a part): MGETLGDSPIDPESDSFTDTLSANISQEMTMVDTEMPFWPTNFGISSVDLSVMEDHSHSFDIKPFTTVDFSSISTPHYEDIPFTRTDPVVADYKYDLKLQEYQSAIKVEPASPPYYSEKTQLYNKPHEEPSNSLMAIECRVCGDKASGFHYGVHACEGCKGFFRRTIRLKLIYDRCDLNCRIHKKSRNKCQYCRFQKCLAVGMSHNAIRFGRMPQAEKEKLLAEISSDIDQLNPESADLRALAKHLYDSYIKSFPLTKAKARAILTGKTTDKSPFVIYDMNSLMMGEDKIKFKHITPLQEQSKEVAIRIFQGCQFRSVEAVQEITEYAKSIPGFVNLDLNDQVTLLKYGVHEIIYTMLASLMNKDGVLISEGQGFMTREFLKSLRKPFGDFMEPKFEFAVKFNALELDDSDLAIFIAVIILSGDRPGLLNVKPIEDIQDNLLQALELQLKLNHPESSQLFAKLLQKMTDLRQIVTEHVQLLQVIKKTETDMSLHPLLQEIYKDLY
TR-FRET SRC-2 ct – counter-screen for PPARgamma SRC-2 recruitment agonists: TR-FRET artefact. stronger effect = higher value. 200,000 tested, 0.4% active. AID 1049. TR-FRET ratio at 8 µM
SRC3 TRFRET art – counter-screen for PPARgamma SRC-3 recruitment agonists: TR-FRET artefact; PPARgamma/SRC-3 format; stronger effect = higher value; TR-FRET ratio at 8 µM; 99,000 tested, 0.39% active
PPARg SRC1 recr – promotes SRC-1 coactivator recruitment by human PPARgamma | activation, % at 8 µM | PPARgamma-SRC-1 coactivator recruitment biochemical assay | 200,000 tested, 0.41% active | P37231; in the data active = activation above about 19%;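 note: 0% = DMSO and 100% = reference agonist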
SRC1 TRFRET art – counter-screen for PPARgamma SRC-1 recruitment agonists: TR-FRET artefact. TR-FRET detection artefact counter-screen, emission ratio; stronger effect = higher value. 99,000 tested, 0.34% active. TR-FRET ratio at 8 µM; in the data active = TR-FRET ratio above about 2300
PPARg SRC3 recr – promotes SRC-3 coactivator recruitment by human PPARgamma. P37231. biochemical PPARgamma/SRC-3 coactivator recruitment assay. activation, % at 8 µM. 200,000 tested, 0.26% active. AID 731; in the data active = activation above about 23%;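 note: 0% = DMSO and 100% = reference agonist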
PPARg SRC2 conf – human PPARgamma SRC-2 recruitment agonism, confirmation | AID 1297 | activation, % at 8 µM | 790 tested, 52% active | biochemical SRC-2 recruitment by PPARgamma | shares compounds with PPARg SRC3 recr; in the data active = activation above about 22%;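 note: 0% = vehicle alone and 100% = reference agonist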
PPARg SRC1 conf – human PPARgamma SRC-1 recruitment agonism, confirmation; shares compounds with PPARg SRC3 recr; PPARgamma–SRC-1 coactivator recruitment biochemical assay; activation, % at 8 µM; 790 tested, 43% active; AID 1300; in the data active = activation above about 20%;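 note: 0% = vehicle wells and 100% = reference agonist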
PPARg SRC3 conf – confirmation of agonists of SRC-3 recruitment by human PPARgamma; biochemical PPARgamma-SRC-3 coactivator recruitment, agonist mode; shares compounds with PPARg SRC3 recr; 790 tested, 29% active; activation, % at 8 µM; AID 1301; in the data active = activation above about 24%;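 note: 0% = vehicle wells and 100% = reference agonist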
Active calls of the source: *. Cut-off read from the data, not from the text of the source, unless noted: active = TR-FRET ratio above about 2000; inactive = the rest.

How did Cc1[nH]c2ccccc2c1C(=O)CN1CCN(C2CCCCC2)CC1 do in these assays?
PPARg SRC-2 ag: 4.5; TR-FRET SRC-2 ct: 1562; PPARg SRC1 recr: -1.3; PPARg SRC3 recr: 3.6

How did COc1ccccc1C1=NN(C(=S)Nc2ccccc2)C(c2ccco2)C1 (stereo not drawn) do in these assays?
PPARg SRC-2 ag: 18.8; TR-FRET SRC-2 ct: 1731; PPARg SRC1 recr: 19.1*; PPARg SRC3 recr: 22.6; PPARg SRC2 conf: 22.1*; PPARg SRC1 conf: 18.8; PPARg SRC3 conf: 13.1

How did CC(=O)c1sc(Nc2ccc(C)cc2)nc1C do in these assays?
PPARg SRC-2 ag: 8.6; TR-FRET SRC-2 ct: 1619; SRC3 TRFRET art: 1514; PPARg SRC1 recr: 6.2; SRC1 TRFRET art: 2030; PPARg SRC3 recr: 2.5

What do the screens show for `COCCCNC(=O)CSc1c2c(nc3ccc(Cl)cc13)CCCC2`?
PPARg SRC-2 ag: 27.8*; TR-FRET SRC-2 ct: 1928; SRC3 TRFRET art: 2277*; PPARg SRC1 recr: 31.3*; SRC1 TRFRET art: 2727*; PPARg SRC3 recr: 19.1; PPARg SRC2 conf: 18.6; PPARg SRC1 conf: 13.3; PPARg SRC3 conf: 11.0

How did COc1ccccc1-c1n[nH]c(=S)o1 do in these assays?
PPARg SRC-2 ag: 48.1*; TR-FRET SRC-2 ct: 2562*; PPARg SRC1 recr: 36.1*; PPARg SRC3 recr: 58.7*; PPARg SRC2 conf: 45.7*; PPARg SRC1 conf: 34.8*; PPARg SRC3 conf: 30.5*

Results for Cc1sc(NC(=S)Nc2ccc(F)cc2)c(C(N)=O)c1C ?
PPARg SRC-2 ag: 17.2; TR-FRET SRC-2 ct: 1942; SRC3 TRFRET art: 2013; PPARg SRC1 recr: 25.2*; SRC1 TRFRET art: 2290; PPARg SRC3 recr: 12.0; PPARg SRC2 conf: 26.5*; PPARg SRC1 conf: 16.5; PPARg SRC3 conf: 15.4

Results for Cn1c(=O)cc(SCC(=O)NCCC2=CCCCC2)c2ccccc21 ?
PPARg SRC-2 ag: 12.1; TR-FRET SRC-2 ct: 1894; SRC3 TRFRET art: 1753; PPARg SRC1 recr: 5.2; SRC1 TRFRET art: 1986; PPARg SRC3 recr: 7.5

What do the screens show for `N#Cc1ccc(-c2ccc(OCC(=O)NCCc3ccccc3)cc2)cc1`?
PPARg SRC-2 ag: -4.2; TR-FRET SRC-2 ct: 1530; SRC3 TRFRET art: 1535; PPARg SRC1 recr: -3.5; SRC1 TRFRET art: 1735; PPARg SRC3 recr: -1.9

Results for Cc1ccc(/C=[N+](\[O-])c2ccc(N(C)C)cc2)c2nsnc12 ?
PPARg SRC-2 ag: 9.5; TR-FRET SRC-2 ct: 1862; SRC3 TRFRET art: 1884; PPARg SRC1 recr: 26.6*; SRC1 TRFRET art: 2222; PPARg SRC3 recr: 11.5; PPARg SRC2 conf: 16.5; PPARg SRC1 conf: 12.1; PPARg SRC3 conf: 8.2

What do the screens show for `COC(=O)CSc1nnc2n1C(C)(C)Cc1ccccc1-2`?
PPARg SRC-2 ag: 3.5; TR-FRET SRC-2 ct: 1643; PPARg SRC1 recr: 10.8; PPARg SRC3 recr: -9.9

What do the screens show for `COC(=O)c1cc2ccccn2c2c(C(=O)OC)c(C(=O)OC)cc1-2`?
PPARg SRC-2 ag: 5.8; TR-FRET SRC-2 ct: 1669; PPARg SRC1 recr: 8.8; PPARg SRC3 recr: 3.1

What do the screens show for `CC1(C)Cc2ccccc2-c2nnc(SCC(=O)N3CCc4ccccc43)n21`?
PPARg SRC-2 ag: 16.9; TR-FRET SRC-2 ct: 1651; PPARg SRC1 recr: 23.9*; PPARg SRC3 recr: 25.2; PPARg SRC2 conf: 13.5; PPARg SRC1 conf: 12.8; PPARg SRC3 conf: 10.9

What do the screens show for `CCn1c(SC(=O)NC2CCCCC2)nnc1-c1cccs1`?
PPARg SRC-2 ag: 22.5*; TR-FRET SRC-2 ct: 1842; PPARg SRC1 recr: 23.7*; PPARg SRC3 recr: 28.8*; PPARg SRC2 conf: 21.5; PPARg SRC1 conf: 19.3; PPARg SRC3 conf: 14.4

What do the screens show for `OCC#CCSc1nnc(-c2ccc(Br)cc2)o1`?
PPARg SRC-2 ag: 10.5; TR-FRET SRC-2 ct: 1717; PPARg SRC1 recr: 12.9; PPARg SRC3 recr: 5.7
